Screens as filed in PubChem.
NS1 inh: inhibitors of influenza NS1 protein function; Potency, µM (doses to about 46.1 µM), inactives show at the top dose activity, positive = more growth; actives 0.4% (n = 270,000); AID 2326; further: actives are rising curves; nearly all actives have a fitted effect of over 50% in size
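OD600 was taken as the measure of yeast growth restored by compound in an NS1-expressing S. cerevisiae strain. Cells had been washed out of glucose medium and diluted 1:100 into galactose -URA medium, pH 6.0.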
SARS PLP yeast: inhibitors of SARS-CoV papain-like protease in yeast; S. cerevisiae expressing SARS-CoV PLpro, growth rescue; actives 0.19% (n = 330,000); Potency, µM (top dose mostly 32.9 µM), for inactives: at the highest dose activity, positive = growth rescue, hits mostly activators; further: 0% is about no effect; nearly all actives have a fitted effect of over 55% in size
Pf growth 48h: inhibits P. falciparum growth in the first generation, 48 h | P. falciparum luciferase growth in erythrocytes, 48 h | Potency, µM (series often up to 28.7 µM), without a hit: top-dose activity change, negative = inhibition, most hits filed as inhibitors | actives 5.9% (n = 310,000) | AID 504832; active means well fitted inhibition curve with a large enough effect; inconclusive means small, poorly fitted or top-dose-only effect, or another doubt; inactive means no such curve, though single readings can be large or run the other way; further: on the % scale 0 is the no-effect control and ±100 the full control effect
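Read-out is firefly luciferase luminescence from an integrated reporter in P. falciparum, so falling signal marks reduced parasite growth. Infected erythrocytes were at 2% hematocrit and 0.1% parasitemia (final) in Albumax-supplemented RPMI 1640.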
Pf growth 96h: P. falciparum growth inhibition at 96 hours. AID 504834. Potency, µM (series often up to 28.7 µM), for the others: top-dose activity change, negative = inhibition, most hits filed as inhibitors. P. falciparum luciferase reporter growth, 96 h. actives 6.9% (n = 320,000); active means well fitted inhibition curve with a large enough effect; inconclusive means small, poorly fitted or top-dose-only effect, or another doubt; inactive means no such curve, though single readings can be large or run the other way; further: on the % scale 0 is the no-effect control and ±100 the full control effect
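Parasite growth measured via integrated firefly luciferase reporter in P. falciparum. Infected erythrocytes at 2% hematocrit, 0.05% parasitemia final were treated 96 hours at 37 C under 5% CO2, and luminescence was read.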
* hit, by the source's call; ? = inconclusive; nt = no result shown; [ ] = another dose, or the depositor's remark. Only some compounds are listed: those with a hit (about 10% of all), similar ones and a draw of the others. Unless noted, the call rests on the fitted dose curve. Potency means the concentration at half of the fitted maximal effect.

SMILES | NS1 inh | SARS PLP yeast | Pf growth 48h | Pf growth 96h
C/C=C/C(=O)OCC(=O)Nc1nc2ccc(C)cc2s1 | 14% | 12% | nt | 10µM*
Cc1noc(C)c1COC(=O)CCN1c2ccccc2Sc2ccccc21 | 3% | -5% | ? | 12µM*
COc1ccc(OC)c(/C=N/NC(=O)CNC(=O)c2ccc(S(=O)(=O)N3CCCC3)cc2)c1 | nt | 0% | 27% | 4.1µM*
CCCCC(O)(c1ccc(CC)cc1)C(CN1CCOCC1)c1ccccc1 (stereo not drawn) | -5% | -6% | 1.9µM* | -7%
CCOC(=O)[C@H]1[C@H]2COc3ccc(C)cc3[C@@H]2N2C(=O)CN(Cc3ccc(C)cc3)C(=O)[C@@]12C | nt | -3% | ? | ?
O=C(CN1C(=O)NC(Cc2ccccc2)C1=O)Nc1ccccc1 (stereo not drawn) | 13% | 4% | 23% | 29%
O=C(Cn1nnc(-c2ccc(N3CCOCC3)cc2)n1)OC1CCCCC1 | -10% | -4% | 235% | 7.4µM*
O=C(O)CN1CCN(Cc2ccc(F)cc2Cl)C1=O | ? | 5% | ? | 8.3µM*
O=C(COc1ccccc1Cl)N1CCN(c2ccccn2)CC1 | nt | -1% | -10% | ?
CCC(O)(C(=O)Nc1ccccc1C(F)(F)F)c1ccccc1OC (stereo not drawn) | nt | -1% | ? | -33%
COc1ccc(N2CCN(C(=O)CCCn3c(=O)[nH]c4ccsc4c3=O)CC2)cc1 | 3% | -1% | nt | 7.4µM*
Cc1cc(C)n(-c2cc(N3CCN(C(=O)c4ccc(C(C)(C)C)cc4)CC3)ccc2[N+](=O)[O-])n1 | 15% | 1% | 4.7µM* | 9.3µM*
O=C(O)C(=O)Cc1c[nH]c2ccccc12 | 4% | -12% | ? | -31%
COCCn1c(-c2ccccc2)nc2c(c(=O)c3ccccc3n2C)c1=O | 2% | -1% | ? | 15µM*
CCc1ccc([C@@H]2C[C@H]3CN(Cc4ccccc4OC)C(=O)[C@]34CCCN24)cc1 | -1% | -1% | 5.9µM* | ?
O=c1c2ccccc2nc(/C=C/c2ccccc2)n1CCc1ccccc1 | 1% | -5% | ? | 4.7µM*
O=C(c1coc2ccc(O)cc12)C1CC1 | -13% | -2% | 40% | 8.3µM*
NCCN | nt | nt | -2% | -9%
N#Cc1cccc(NC(=O)Cn2c3[n+](c4ccc(C(F)(F)F)cc42)CCCCC3)c1 | 3% | -13% | 5.2µM* | 0.83µM*
CCCc1nc(SCc2cccnc2)c2c(=O)n(C)c(=O)n(C)c2n1 | -128% | -4% | 13µM* | ?
COc1ccccc1NC(=O)CSc1nnc(C2CCCCC2)n1N | 7% | 6% | 11% | 28%
C=CCn1c(SCC(=O)Nc2cc3oc4ccccc4c3cc2OC)nnc1-c1cnccn1 | -106% | -2% | 9.3µM* | -15%
Cc1cc(C)nc(NS(=O)(=O)c2ccc(NC(=O)c3ccco3)cc2)n1 | -5% | 8% | 56% | 0%
Cc1ccc(N2C(=O)CN(Cc3sccc3C)C2=S)cc1C | 12% | -2% | 12µM* | -10%
COc1cccc(NC(=S)N2CCN(C)CC2)c1 | -9% | 0% | ? | 18%
SMILES | NS1 inh | SARS PLP yeast | Pf growth 48h | Pf growth 96h
COc1ccc(CC(=O)OCC(=O)Nc2ccc(F)cc2)cc1 | nt | 0% | 20% | 21%
CCn1c(SCC(=O)NC2CCCCC2)nnc1C(C)NC(=O)c1ccccc1F (stereo not drawn) | 6% | 0% | 14% | ?
COCCn1nnnc1C(c1cc2cc(C)cc(C)c2[nH]c1=O)N1CCN(c2ccccc2F)CC1 (stereo not drawn) | 0% | 0% | 12µM* | ?
CC1CCCN(S(=O)(=O)c2ccc(C(=O)Nc3nnc(-c4ccco4)o3)cc2)C1 (stereo not drawn) | -9% | 1% | 12µM* | ?
CCCCCCCCCCCCCC[N+](C)(C)Cc1ccccc1 | nt | nt | 1.7µM* | 2.7µM*
Cc1cccc(N2CCN(C(=O)n3ccnc3)CC2)c1C | -5% | -11% | ? | 12µM*
Cc1cc(C)c(NC(=O)C2CCCN(S(=O)(=O)c3c(C)noc3/C=C/N(C)C)C2)c(C)c1 (stereo not drawn) | 14% | -4% | ? | 13µM*
CCOC(=O)c1c(NC(=O)CN2CCCCC2)sc2c1CCN(C(=O)OCC)C2 | -31% | 7% | 10µM* | 5.2µM*
Cc1cc(Cl)c(S(=O)(=O)N2CCN(c3ccccn3)CC2)cc1OCC(=O)NC1CCCCC1 | -34% | -1% | 0.23µM* | ?
Cc1ccc2[nH]c(=O)c(CN(CCCN3CCOCC3)C(=O)Nc3ccc(Cl)cc3)cc2c1 | -10% | 4% | 3.7µM* | 0%
CO[C@]1(NC(=O)C2SC(=C(C(N)=O)C(=O)O)S2)C(=O)N2C(C(=O)O)=C(CSc3nnnn3C)CS[C@H]21 (stereo partly drawn) | nt | nt | 1%[12.8 µM] | -2%[12.8 µM]
COc1cc(C(=S)N2CCOCC2)ccc1OS(=O)(=O)c1ccccc1[N+](=O)[O-] | 26% | -4% | -9% | 51%
CC1c2ccccc2N(NC(=O)Cc2ccccc2)C1C (stereo not drawn) | -6% | 1% | -10% | -1%
COc1cccc(-c2csc(N3CCN(S(=O)(=O)c4ccc(F)cc4)CC3)n2)c1 | 1% | -10% | ? | -5%
CCOC(=O)C1(Cc2ccc(Cl)cc2)CCN(C(=O)c2cscn2)CC1 | -5% | 0% | 2% | ?
COC(=O)c1cc(S(=O)(=O)NCC2CCN(Cc3cc(C)ccc3C)CC2)c[nH]1 | -12% | 4% | 3% | 33%
COc1c(C)c2c(c(O)c1CC=C(C)CCC(=O)OCCN1CCOCC1)C(=O)OC2 | nt | nt | 9.5µM* | -20%
CCN1CCN(Cc2ccc(NC(=O)c3ccc(C)c(NC(=O)c4ccno4)c3)cc2C(F)(F)F)CC1 | 0% | -3% | ? | ?
COc1ccc([C@@H]2C[C@H]3CN(c4ccccc4)C(=O)[C@]34CCCN24)c(OC)c1OC | 7% | 0% | ? | 7%
Cc1nc(N2CCN(Cc3ccccc3)CC2)[nH]c(=O)c1C | -5% | 1% | 19% | 2.6µM*
CCN(CC)S(=O)(=O)c1ccc(N2CCOCC2)c(NC(=O)CNCCc2ccccc2)c1 | -6% | 0% | ? | ?
O=C(NCc1cccc(Cl)c1)C1CCC(=O)N(CC2CCCCC2)C1 (stereo not drawn) | 7% | 6% | 13% | 15µM*
COc1ccc(-c2[nH]ncc2CN(CC2CCC(=O)N2)C(C)C)cc1F (stereo not drawn) | 2% | 1% | 4% | 8.3µM*
CCOc1ccc(-c2n[nH]c(=S)c3ccccc23)cc1 | 4% | 2% | ? | 1.7µM*
O=S(=O)(NC(=S)c1ccccc1)c1ccc(F)cc1 | 14% | -2% | 2% | 0%
COc1ccccc1OCC(=O)NN=C(Cc1ccccc1)Cc1ccccc1 | ? | -2% | ? | ?
C=C[C@@H]1c2ccccc2N(S(=O)(=O)c2ccc(C)cc2)[C@H](c2ccc(C(F)(F)F)cc2)C1(C#N)C#N | nt | 0% | ? | ?
CCO[C@H]1OC(C(=O)N2CCN(Cc3ccc4c(c3)OCO4)CC2)=C[C@@H](C2CCCCC2)[C@@H]1CCCO | -14% | 0% | ? | 4.1µM*
